Reference: PubChem BioAssay
The source made the active and inactive calls. How the calls were made is not given here.

Assay: inhibitors of hydroxyurea-induced Chk1 phosphorylation, primary screen, imaging, HeLa, phospho-Chk1 nuclear intensity (AID 1187); further: test concentration not given here
Details: hydroxyurea-induced phospho-Chk1 immunofluorescence imaging, higher = more signal

Structure (SMILES) | z-score
CN1C(=O)C2C=CC(C(O)COCc3ccccc3)N(Nc3ccc([N+](=O)[O-])cc3[N+](=O)[O-])C2C1=O (centres undefined) | -0.803 (inactive)
COC(=O)C1=CC(c2ccc(CO)cc2)=CC(C2CC2)N(Cc2cc3c(cc2Br)OCO3)C=C1C(=O)OC (centres undefined) | -0.0211 (inactive)
C=CC[C@H](O)c1ccc(O)c(F)c1 | -0.264 (inactive)
COc1ccc(C(O)C2C=CC3C(=O)N(c4ccccc4)C(=O)C3N2Nc2ccccc2F)c2ccccc12 (centres undefined) | -0.3 (inactive)
C=C(COC)C(=O)CC[C@@H](OC(=O)c1ccccc1-c1ccccc1C(=O)O)c1ccccc1OCCO | 0.888 (inactive)
COC(=O)C(CC#Cc1ccc2c(c1)[C@]1(C(=O)N2)[C@H](C(=O)N2CCCCCCC2)[C@H]2C(=O)O[C@H](c3ccccc3)[C@H](c3ccccc3)N2[C@@H]1c1ccc(OCCO)cc1)C(=O)OC | 0.331 (inactive)
C[C@H]1C2[C@H](Cc3ccccc3)NC(=O)[C@]23C(=O)N[C@@H](Cc2ccccc2)C(=O)N2CCC[C@H]2C(=O)NC/C=C/CC/C=C/C3[C@@H]2O[C@]12C (some centres undefined) | -0.437 (inactive)
CCCC[C@@H](O)C1=C(C)Cn2c(=O)n(-c3ccccc3)c(=O)n2[C@H]1CO | -0.621 (inactive)
CC(C)c1ccc(NN2C(C(O)C3CCCCC3)C=CC3C(=O)N(c4ccccc4)C(=O)C32)cc1 (centres undefined) | -0.566 (inactive)
